Consider 15 compounds from PubChem BioAssay (NCATS).

A number with no mark means an inactive call. Results filed as inconclusive are left out. Calls of active or inactive are those of the source. Unless noted, calls follow the shape of the dose curve; as a rule, active = well fitted curve in the direction sought with a large enough effect; inconclusive = small, poorly fitted or top-dose-only effect, or another doubt; inactive = no such curve, though single readings can be large; an effect the other way counts as inactive or inconclusive.

The target in assay [1] is Glucocorticoid receptor (Homo sapiens) (UniProt P04150). As to the kind of experiment: GR-GFP Redistribution (AID 450;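 active = compounds whose dose series gives a full or clear partial fitted curve of increased nuclear translocation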; also: potency is read from the fitted curve at half-maximal effect). The conditions noted are these: U2OS GR-GFP nuclear translocation, laser cytometry, 2 h.
Glucocorticoid receptor (Homo sapiens), sequence (P04150 whole entry, looked up, the tested form may be a part): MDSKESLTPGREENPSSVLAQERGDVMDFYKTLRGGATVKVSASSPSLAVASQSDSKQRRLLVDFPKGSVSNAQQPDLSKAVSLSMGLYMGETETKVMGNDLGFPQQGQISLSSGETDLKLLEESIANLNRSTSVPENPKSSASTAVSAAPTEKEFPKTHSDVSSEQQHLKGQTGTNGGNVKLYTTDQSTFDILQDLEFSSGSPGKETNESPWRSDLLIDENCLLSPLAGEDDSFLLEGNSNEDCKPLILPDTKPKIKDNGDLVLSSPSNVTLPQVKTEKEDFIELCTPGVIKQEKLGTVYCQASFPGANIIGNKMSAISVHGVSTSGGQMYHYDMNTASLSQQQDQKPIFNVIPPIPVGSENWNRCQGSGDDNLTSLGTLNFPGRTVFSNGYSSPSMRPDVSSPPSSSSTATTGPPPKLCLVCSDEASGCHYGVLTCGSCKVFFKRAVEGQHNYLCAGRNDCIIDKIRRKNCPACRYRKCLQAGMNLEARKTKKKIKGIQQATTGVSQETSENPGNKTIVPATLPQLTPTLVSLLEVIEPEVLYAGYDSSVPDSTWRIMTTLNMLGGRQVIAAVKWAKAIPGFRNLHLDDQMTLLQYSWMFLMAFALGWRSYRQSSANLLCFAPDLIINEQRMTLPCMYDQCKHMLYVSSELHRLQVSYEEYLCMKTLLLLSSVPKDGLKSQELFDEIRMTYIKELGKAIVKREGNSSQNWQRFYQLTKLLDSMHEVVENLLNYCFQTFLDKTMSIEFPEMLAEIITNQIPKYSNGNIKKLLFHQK
For assay [2] the target is unchanged. As to the kind of experiment: GR-EFC Redistribution (AID 451; calls by dose curve; also: potency is read from the fitted curve at half-maximal effect). The conditions noted are these: CHO-K1 GR-EFC translocation, beta-gal luminescence, 2 h. The method in brief: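 CHO-K1 cells stably expressing nuclear-localized β-gal enzyme acceptor and GR fused C-terminally to the enzyme donor fragment; ligand-driven nuclear translocation restores β-gal by complementation. Compounds titrated up to 46 uM final, 2 h at 37 °C; luminescence read.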

Assay [3] has as its target Mitogen-activated protein kinase 10 (Mus musculus) (UniProt Q61831). As to the kind of experiment: JNK3 AlphaScreen Assay (AID 530; active = well fitted curve in either direction with a large enough effect, not every such curve was filed as active;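 also: kinase came from lysate of stimulated human HepG2 cells; signal reports phosphorylation of biotinylated GST-cJun 1-79 at Ser73 with 10 µM ATP; series mostly up to about 57 µM; % is scaled to controls: 0 for no effect and ±100 for the full control effect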). The method in brief: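 Phosphorylation of biotinylated GST-cJun(1-79) at Ser73 is measured by AlphaScreen proximity luminescence. Enzyme is JNK3 in HepG2 lysates activated with interleukin-1beta and tumor necrosis factor alpha; ATP is 10 uM final.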
In general terms: Alpha assays give light when donor and acceptor beads are brought close together.

In assay [4] the target is Ubiquitin carboxyl-terminal hydrolase 1 (Homo sapiens) (UniProt O94782). As to the kind of experiment: Inhibitors of USP1/UAF1: Pilot qHTS (AID 504865).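 Also: rhodamine fluorescence freed from ubiquitin-rhodamine substrate followed over time; top concentration of the series differs between compounds; % is scaled to controls: 0 for no effect and ±100 for the full control effect; nearly all actives have a fitted effect of over 35% in size.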 The method in brief: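 In 50mM HEPES pH 7.8 containing 0.5mM EDTA, 1mM TCEP, 0.1 mg/ml BSA and 0.01% Tween-20, 1nM USP1/UAF1 is exposed to compound for 15 min, then Ub-Rho (150nM final) is added and fluorescence is read over time.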
Ubiquitin carboxyl-terminal hydrolase 1 (Homo sapiens), sequence (O94782 whole entry, looked up): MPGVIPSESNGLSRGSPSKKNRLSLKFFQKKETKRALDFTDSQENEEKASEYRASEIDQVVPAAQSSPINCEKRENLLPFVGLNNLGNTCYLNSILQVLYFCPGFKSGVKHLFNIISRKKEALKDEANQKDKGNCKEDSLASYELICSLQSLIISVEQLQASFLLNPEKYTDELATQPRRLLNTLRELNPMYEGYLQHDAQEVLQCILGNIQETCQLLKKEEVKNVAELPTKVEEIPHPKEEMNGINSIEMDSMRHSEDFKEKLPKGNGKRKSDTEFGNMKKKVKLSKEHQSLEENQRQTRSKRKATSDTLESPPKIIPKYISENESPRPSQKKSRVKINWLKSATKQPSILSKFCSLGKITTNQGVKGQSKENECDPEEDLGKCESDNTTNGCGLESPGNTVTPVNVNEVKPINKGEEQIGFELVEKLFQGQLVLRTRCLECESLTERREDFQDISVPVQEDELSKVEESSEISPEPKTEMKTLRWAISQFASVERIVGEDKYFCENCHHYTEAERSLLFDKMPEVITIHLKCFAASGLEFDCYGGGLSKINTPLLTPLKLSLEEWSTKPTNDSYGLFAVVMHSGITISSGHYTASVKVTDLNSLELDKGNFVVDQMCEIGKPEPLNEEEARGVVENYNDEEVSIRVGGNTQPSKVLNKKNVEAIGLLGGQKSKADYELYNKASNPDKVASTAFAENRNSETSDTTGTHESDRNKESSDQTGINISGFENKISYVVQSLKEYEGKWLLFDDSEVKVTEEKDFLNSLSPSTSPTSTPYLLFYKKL

The target in assay [5] is DNA dC->dU-editing enzyme APOBEC-3G (Homo sapiens) (UniProt Q9HC16). Nature of the assay: qHTS for inhibitors of Vif-A3G interactions: Validation (AID 588379). Also: 0% is about no effect. The method in brief:
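Yellow fluorescence (Ex 488, Em 500-530) of Vif-coexpressing HeLa A3G-eYFP cells, scanned by Acumen cytometer, reports blocked A3G degradation. Cells plated at 700/well overnight at 37 deg C before compound addition, then a further overnight compound incubation at 37 deg C.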
A general note: Quantitative high-throughput screening tests each substance at several concentrations.

Assay [6] deals with Zika virus NS2B-NS3 protease. Nature of the assay: Primary screen GU AMC qHTS for Zika virus inhibitors (AID 1347154).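 Also: 0% = no-inhibitor control and -100% = no-enzyme control; nearly all actives have a fitted effect of over 70% in size.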 The method in brief:
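Unlinked Zika NS2B hydrophilic domain/NS3 protease domain noncovalent complex (25 nM final) in 10 mM Tris-HCl pH 8.0, 0.01% Tween 20, with AMC peptide substrate. Fluorescence (ex 340, em 450 nm) change over 15 min, room temperature; percent inhibition fitted to 4-parameter Hill equation.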

Assay [7] can be described thus: Cell Viability qHTS for small molecule stabilizers of the endoplasmic reticulum resident proteome (AID 1508629).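 Also: compound exposure about 46 h in total before the viability read.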 Also: potency is read from the fitted curve at half-maximal effect.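 As to max response: human SH-SY5Y neuroblastoma cells carrying the GLuc-SERCaMP reporter; % is scaled to controls: 0 for no effect and ±100 for the full control effect.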 The conditions noted are these: cell viability counter-screen, 100 nM thapsigargin for final 4 h.
Assay [8] concerns the target 3',5'-cyclic-AMP phosphodiesterase 4B (Homo sapiens) (UniProt Q07343). As to the kind of experiment: qHTS Assay for Inhibitors of PDE-IV (AID 607; active = well fitted activation curve with a large enough effect in the main read-out, with a control signal flat, not every such curve was filed as active; also: % of control where 0% means no effect). The method in brief: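 ACTOne HEK293 cells carry a modified cAMP-gated CNG channel and express endogenous PDE4; plated 1000 cells/well, compounds up to 22.9 uM final. Membrane-potential dye fluorescence (ex 535/em 590) was read; parental cells received 10 uM forskolin + 100 uM RO 20-1724.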

For assay [9], the target named is Cytochrome P450 2C9 (Homo sapiens) (UniProt P11712). As to the kind of experiment: qHTS Assay for Inhibitors and Substrates of Cytochrome P450 2C9 (AID 883). Also: potency is read from the fitted curve at half-maximal effect; nearly all actives have a fitted effect of over 60% in size. The method in brief:
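Human CYP2C9 (10nM) hydroxylated Luciferin-H (100uM, at its KM) to luciferin in 25mM KPO4. Compound was preincubated 10 min at 37C, then NADPH regeneration started a 60 min reaction at 37C. Luminescence was read after detection reagent, normalized to 57uM sulphaphenazole.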

In assay [10] the target is Cytochrome P450 3A4 (Homo sapiens) (UniProt P08684). As to the kind of experiment: qHTS Assay for Activators of Cytochrome P450 3A4 (AID 885). Also: nearly all actives have a fitted effect of over 65% in size. The method in brief:
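CYP3A4 activity: Luciferin-PPXE O-dealkylation, 25uM substrate, 200mM KPO4, RT throughout. Read-out is luciferase luminescence; higher values reflect activation.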

Assay [11] in a line: Primary qHTS for small molecule stabilizers of the endoplasmic reticulum resident proteome: Secreted ER Calcium Modulated Protein (SERCaMP) assay (AID 1508630). Also: % is scaled to controls: 0 for no effect and ±100 for the full control effect. The method in brief: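 The SH-SY5Y reporter protocol was run at 3 concentrations up to 38.3 uM (primary) or 11 concentrations (follow-up): 16 h compound, 100 nM thapsigargin for 4 h, then extracellular luciferase luminescence.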

DNA dC->dU-editing enzyme APOBEC-3G (Homo sapiens), sequence (Q9HC16 whole entry, looked up): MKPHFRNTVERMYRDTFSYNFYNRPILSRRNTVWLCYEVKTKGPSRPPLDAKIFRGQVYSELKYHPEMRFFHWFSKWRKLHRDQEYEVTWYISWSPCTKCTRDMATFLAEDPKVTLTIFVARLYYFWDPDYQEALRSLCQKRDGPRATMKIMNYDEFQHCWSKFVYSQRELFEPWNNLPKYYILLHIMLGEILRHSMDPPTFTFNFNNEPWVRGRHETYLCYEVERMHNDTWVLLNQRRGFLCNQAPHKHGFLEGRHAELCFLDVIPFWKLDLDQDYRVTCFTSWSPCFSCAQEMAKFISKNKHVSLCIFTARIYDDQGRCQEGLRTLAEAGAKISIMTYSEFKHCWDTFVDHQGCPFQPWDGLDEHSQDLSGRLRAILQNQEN
3',5'-cyclic-AMP phosphodiesterase 4B (Homo sapiens), sequence (Q07343 whole entry, looked up): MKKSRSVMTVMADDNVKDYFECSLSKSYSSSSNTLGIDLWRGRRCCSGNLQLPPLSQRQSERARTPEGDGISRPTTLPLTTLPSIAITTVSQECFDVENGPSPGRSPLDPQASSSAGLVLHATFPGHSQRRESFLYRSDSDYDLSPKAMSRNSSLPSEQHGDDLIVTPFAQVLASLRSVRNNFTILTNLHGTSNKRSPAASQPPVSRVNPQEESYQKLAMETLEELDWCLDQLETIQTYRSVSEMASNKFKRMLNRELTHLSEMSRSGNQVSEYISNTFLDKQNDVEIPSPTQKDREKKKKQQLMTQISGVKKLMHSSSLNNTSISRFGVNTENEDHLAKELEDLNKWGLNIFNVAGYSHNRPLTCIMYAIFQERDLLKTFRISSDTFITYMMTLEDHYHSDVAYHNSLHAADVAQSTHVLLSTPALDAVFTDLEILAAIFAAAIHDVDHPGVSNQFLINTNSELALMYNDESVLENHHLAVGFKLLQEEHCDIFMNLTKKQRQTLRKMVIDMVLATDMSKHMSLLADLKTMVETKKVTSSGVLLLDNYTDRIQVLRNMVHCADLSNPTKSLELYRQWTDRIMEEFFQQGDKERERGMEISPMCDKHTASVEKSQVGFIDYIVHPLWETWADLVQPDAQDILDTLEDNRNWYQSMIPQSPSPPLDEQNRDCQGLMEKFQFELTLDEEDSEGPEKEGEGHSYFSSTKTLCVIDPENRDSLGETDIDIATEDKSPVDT
Cytochrome P450 2C9 (Homo sapiens), sequence (P11712 whole entry, looked up): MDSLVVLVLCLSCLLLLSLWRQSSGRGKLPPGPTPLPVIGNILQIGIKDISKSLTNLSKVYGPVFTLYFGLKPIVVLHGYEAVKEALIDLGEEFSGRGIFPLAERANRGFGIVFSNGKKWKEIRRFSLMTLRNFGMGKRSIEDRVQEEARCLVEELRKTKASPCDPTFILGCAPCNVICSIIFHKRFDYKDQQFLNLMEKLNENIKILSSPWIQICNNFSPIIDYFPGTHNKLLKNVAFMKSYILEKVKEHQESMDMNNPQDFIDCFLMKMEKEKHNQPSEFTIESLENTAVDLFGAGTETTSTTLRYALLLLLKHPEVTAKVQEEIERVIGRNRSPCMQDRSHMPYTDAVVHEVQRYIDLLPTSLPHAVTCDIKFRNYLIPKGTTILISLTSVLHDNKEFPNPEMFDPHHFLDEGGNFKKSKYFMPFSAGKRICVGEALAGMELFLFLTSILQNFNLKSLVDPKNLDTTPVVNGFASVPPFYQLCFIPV
Cytochrome P450 3A4 (Homo sapiens), sequence (P08684 whole entry, looked up): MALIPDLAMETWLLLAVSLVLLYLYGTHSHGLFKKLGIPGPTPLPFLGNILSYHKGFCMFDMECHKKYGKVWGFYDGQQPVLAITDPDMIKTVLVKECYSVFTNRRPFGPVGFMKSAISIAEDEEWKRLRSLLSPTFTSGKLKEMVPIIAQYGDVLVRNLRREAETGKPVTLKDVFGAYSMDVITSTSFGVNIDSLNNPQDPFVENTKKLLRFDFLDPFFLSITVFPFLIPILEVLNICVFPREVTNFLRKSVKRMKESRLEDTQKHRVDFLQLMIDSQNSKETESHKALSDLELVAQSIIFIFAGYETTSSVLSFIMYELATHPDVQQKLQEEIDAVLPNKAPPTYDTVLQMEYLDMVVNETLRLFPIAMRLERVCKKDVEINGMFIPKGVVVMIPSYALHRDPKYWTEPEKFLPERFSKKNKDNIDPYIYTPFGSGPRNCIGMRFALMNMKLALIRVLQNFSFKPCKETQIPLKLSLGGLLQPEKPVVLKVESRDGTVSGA

In the case of `CN1CC[C@@]2(c3cccc(O)c3)Cc3nc4ccccc4cc3C[C@H]2C1`, the Potency in assay [1] and in assay [2] was above 46 µM each time. In [3], the compound was called inactive. The Potency entry in [4], in assay [5] and in assay [6] was “inactive” each time. In addition, the max response in assay [7] was -3.73%.
As for `CN1[C@@H]2CC[C@H]1CC(OC(c1ccc(F)cc1)c1ccc(F)cc1)C2` (stereo partly specified), the results for the Potency in assay [1], in assay [2] and in assay [7] were above 46 µM, above 46 µM and 25.1 µM (active), respectively. Also, the Potency result in assay [4] and in assay [6] was “inactive” in each case.
As for `C=CCN1C[C@H](C)N([C@H](c2ccc(C(=O)N(CC)CC)cc2)c2cccc(O)c2)C[C@H]1C`, the Potency was above 46 µM in [1], above 46 µM in [2] and 3.98 µM (active) in assay [9]. Also, the call in [3] was inactive. In addition, the Potency entry in [8], in [10], in assay [4], in assay [5] and in assay [6] was “inactive” in each case. Also, the max response in assay [7] is 8.89%.
For the compound `CSCC[C@H](NC(=O)[C@H](Cc1ccccc1)NC(=O)CNC(=O)CNC(=O)[C@@H](N)Cc1ccc(O)cc1)C(=O)O`, the activity change, negative = inhibition is -0.9% [at 6.83 µM] in [6] and -26.7% [at 3.88 µM] in [11].
`CC(C)(C)NC[C@H](O)COc1cccc2[nH]c(C#N)cc12`: the Potency entry in assay [6] and in assay [11] was “inactive” throughout.
Turning to `CCCCC/C=C\C/C=C\C/C=C\C=C\[C@H](CCCC(=O)O)OO`, the activity change, negative = inhibition was 7.53% [at 0.59 µM] in [6] and -17.5% [at 0.478 µM] in [11].
Turning to `O=C(O)C1CN(CP(=O)(O)O)CCN1` (stereo unspecified), the Potency entry in assay [6] and in assay [11] was “inactive” throughout.
In the case of `CC[C@H](C)[C@H](NC(=O)[C@H](CCCN=C(N)N)NC(=O)[C@H](CCCN=C(N)N)NC(=O)[C@H](CC(C)C)NC(=O)[C@H](Cc1ccccc1)NC(=O)CNC(=O)CNC(=O)[C@@H](N)Cc1ccc(O)cc1)C(=O)O`, the activity change, negative = inhibition in [6] was 10.8% [at 6.83 µM]; in [11], -13% [at 3.88 µM].
With `C=CCN1CCC23c4c5ccc(O)c4OC2/C(=N/N=C2\CCC4(O)C6Cc7ccc(O)c8c7C4(CCN6CC=C)C2O8)CCC3(O)C1C5` (stereo unspecified), the Potency entry in assay [6] and in assay [11] was “inactive” throughout.
Regarding `NCCCC[C@H](NC(=O)[C@H](Cc1ccccc1)NC(=O)[C@H](CCCN=C(N)N)NC(=O)[C@@H](N)Cc1ccc(O)cc1)C(N)=O`, the activity change, negative = inhibition in assay [6] was 9.11% [at 6.83 µM]; in [11] it was -26.5% [at 3.88 µM].
`C=C1C(=O)O[C@@H]2C[C@@H](C)[C@@H]3C=CC(=O)[C@@]3(C)[C@@H](O)[C@H]12`: the Potency entry in [6] and in [11] was “inactive” throughout.
Regarding `N#CC(C#N)=Cc1cc(O)c(O)c([N+](=O)[O-])c1`, the Potency entry in [6] and in assay [11] was “inactive” in each case.
Regarding `NCC(CS(=O)(=O)O)c1ccc(Cl)cc1` (stereo unspecified), the Potency entry in assay [6] and in assay [11] was “inactive” throughout.
For the compound `CCCN(C/C=C/I)C1CCc2ccc(O)cc2C1` (stereo unspecified), the Potency result in assay [6] and in assay [11] was “inactive” throughout.
With `CC(N)(COP(=O)(O)Oc1ccccc1)C(=O)O` (stereo unspecified), the Potency entry in assay [6] and in assay [11] was “inactive” each time.
